The values below come from PubChem BioAssay (EPA / NIEHS).

Values joined by “and” are separate entries in the source; they are usually repeats but may differ in a detail not shown here. Equal values may be shown once. Results filed as inconclusive are left out. Some compounds were tested as several samples or in several runs, with calls that do not always agree. Active and inactive are the calls of the source. How the source made its calls, unless noted: active means hit-call score of the fitted dose curve at least 0.9, where 1 is the maximum; inactive means score below 0.9.

Experiment [1] deals with Bile acid receptor (Homo sapiens) (UniProt Q96RI1). The experiment can be described thus: ATG_FXR_TRANS: Attagene TRANS-FACTORIAL HepG2 Assay for Farnesoid X Receptor (FXR) (AID 2282979; active means hit-call score of the fitted dose curve at least 0.9, where 1 is the maximum;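 further: hits raise reporter mRNA above DMSO so AC50 marks FXR activation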). The settings on record: HepG2 Attagene TRANS FXR-GAL4 reporter transcription. An outline of the steps: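 Transient transfection of HepG2 with multiplexed GAL4-UAS reporter units; exogenous FXR-GAL4 chimera. Dose 24 h → TriZol RNA → oligo(dT) RT → PCR, 6-FAM primer extension, HpaI cut → CE. Gain vs DMSO.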
Bile acid receptor (Homo sapiens), sequence (Q96RI1 whole entry, looked up, the tested form may be a part): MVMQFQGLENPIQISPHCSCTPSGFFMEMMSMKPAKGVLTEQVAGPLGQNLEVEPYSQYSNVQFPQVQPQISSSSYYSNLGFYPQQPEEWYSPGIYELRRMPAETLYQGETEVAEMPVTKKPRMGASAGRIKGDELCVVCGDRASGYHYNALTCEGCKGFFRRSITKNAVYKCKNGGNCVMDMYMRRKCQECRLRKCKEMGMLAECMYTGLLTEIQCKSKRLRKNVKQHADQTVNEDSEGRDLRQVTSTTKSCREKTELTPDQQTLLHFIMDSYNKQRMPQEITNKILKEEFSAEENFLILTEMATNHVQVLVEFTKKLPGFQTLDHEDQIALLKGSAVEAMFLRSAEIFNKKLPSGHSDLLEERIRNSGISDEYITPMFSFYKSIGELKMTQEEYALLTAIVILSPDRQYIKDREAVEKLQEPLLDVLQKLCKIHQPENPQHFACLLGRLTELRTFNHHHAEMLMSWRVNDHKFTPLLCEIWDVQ

Experiment [2] can be described thus: ATG_M_32_TRANS: Attagene TRANS-FACTORIAL HepG2 Assay for M32 Transcription Factor (Internal Marker) (AID 2282984; active means hit-call score of the fitted dose curve at least 0.9, where 1 is the maximum;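 further: transcript level of a background control reporter unit measured by RT-PCR and capillary electrophoresis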). The settings on record: HepG2 Attagene TRANS M32 internal marker reporter. An outline of the steps: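 Read-out: fluorescent reporter cDNA fragments resolved by capillary electrophoresis after RT-PCR of total RNA. Transfected HepG2 cells were exposed to chemical for 24 h. Activity scored in the positive direction relative to DMSO.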

For experiment [3], the target named is Nuclear receptor subfamily 4 group A member 2 (Homo sapiens) (UniProt P43354). Put plainly: ATG_NURR1_TRANS: Attagene TRANS-FACTORIAL HepG2 Assay for human Nuclear Receptor Related Protein 1 (NURR1) (AID 2282985; active means hit-call score of the fitted dose curve at least 0.9, where 1 is the maximum). The settings on record: HepG2 Attagene TRANS reporter, mRNA readout. An outline of the steps: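 Read-out: reporter mRNA induction by RT-PCR plus capillary electrophoresis with fluorescence detection, after 24 h dosing of transfected HepG2 cells. Exogenous NR-Gal4 chimera activity drives GAL4-UAS reporter; activity fitted upward versus DMSO.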
Nuclear receptor subfamily 4 group A member 2 (Homo sapiens), sequence (P43354 whole entry, looked up, the tested form may be a part): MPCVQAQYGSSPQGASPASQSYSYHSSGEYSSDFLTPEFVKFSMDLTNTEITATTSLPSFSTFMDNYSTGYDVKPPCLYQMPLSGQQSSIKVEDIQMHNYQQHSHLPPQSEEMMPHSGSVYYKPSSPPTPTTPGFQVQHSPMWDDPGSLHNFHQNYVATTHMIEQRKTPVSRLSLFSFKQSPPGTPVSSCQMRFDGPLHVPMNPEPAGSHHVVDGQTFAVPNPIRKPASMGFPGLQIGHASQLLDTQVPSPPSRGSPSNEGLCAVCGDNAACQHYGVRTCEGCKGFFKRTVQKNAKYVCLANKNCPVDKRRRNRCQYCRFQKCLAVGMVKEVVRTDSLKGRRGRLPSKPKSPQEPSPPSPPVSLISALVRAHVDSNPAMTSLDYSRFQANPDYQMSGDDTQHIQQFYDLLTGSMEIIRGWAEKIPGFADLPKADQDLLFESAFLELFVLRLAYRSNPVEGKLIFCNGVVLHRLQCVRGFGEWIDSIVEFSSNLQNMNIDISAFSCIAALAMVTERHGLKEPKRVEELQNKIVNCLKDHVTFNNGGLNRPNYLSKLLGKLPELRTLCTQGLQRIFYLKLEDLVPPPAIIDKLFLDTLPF

In experiment [4] the target is Nuclear respiratory factor 1 (Homo sapiens) (UniProt Q16656). Put plainly: ATG_NRF1_CIS: Attagene CIS-FACTORIAL HepG2 Assay for human Nuclear Respiratory Factor 1 (NRF1) Orphan Gene (AID 2282987). The settings on record: HepG2 NRF1 cis-element reporter, Attagene multiplex; actives raise or lower the signal. An outline of the steps: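 Reporter mRNA induction or loss in HepG2 cells after 24 h dosing; cis-regulated reporter constructs report endogenous transcription-factor activity. Quantified by RT-PCR/capillary electrophoresis fluorescence, DMSO-referenced.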
Nuclear respiratory factor 1 (Homo sapiens), sequence (Q16656 whole entry, looked up): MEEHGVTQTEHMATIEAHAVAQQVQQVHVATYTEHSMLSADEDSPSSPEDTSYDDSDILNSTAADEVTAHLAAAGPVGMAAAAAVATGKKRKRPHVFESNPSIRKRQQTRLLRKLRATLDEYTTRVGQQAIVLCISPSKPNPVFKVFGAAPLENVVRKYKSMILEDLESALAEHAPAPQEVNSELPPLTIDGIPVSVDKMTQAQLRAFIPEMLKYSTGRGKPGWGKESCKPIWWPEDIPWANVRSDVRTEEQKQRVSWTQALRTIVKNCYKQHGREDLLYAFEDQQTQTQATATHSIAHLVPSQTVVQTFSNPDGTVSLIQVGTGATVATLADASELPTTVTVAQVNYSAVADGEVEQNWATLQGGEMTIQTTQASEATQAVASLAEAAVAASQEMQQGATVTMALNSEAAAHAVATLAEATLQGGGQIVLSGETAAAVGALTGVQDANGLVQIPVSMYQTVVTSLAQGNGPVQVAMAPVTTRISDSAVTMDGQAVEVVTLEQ

A short description of experiment [5]: ATG_NFI_CIS: Attagene CIS-FACTORIAL HepG2 Assay for human Nuclear Factor I (NFI) (AID 2282989). Particulars: HepG2 cis-regulatory reporter, NFI response element transcription; actives raise or lower the signal. An outline of the steps: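 Cells: human liver HepG2, transiently transfected with promoter-regulated reporter transcription units. Exposure 24 h. Detection: fluorescent RT-PCR products separated by capillary electrophoresis, normalised to DMSO negative control.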

For experiment [6], the target named is Myc proto-oncogene protein (Homo sapiens) (UniProt P01106). The experiment can be described thus: ATG_Myc_CIS: Attagene CIS-FACTORIAL HepG2 Assay for human Myelocytomatosis (Myc) Proto-Oncogene Transcription Factor (AID 2282990). The settings on record: HepG2, Attagene cis-reporter transcription factor activity; actives raise or lower the signal. An outline of the steps: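 Read-out: fluorescent reporter mRNA fragments resolved by capillary electrophoresis after RT-PCR. Human HepG2 liver cells carried transfected cis-element reporter units and were dosed for 24 h. Gain or loss of signal fitted relative to DMSO baseline.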
Myc proto-oncogene protein (Homo sapiens), sequence (P01106 whole entry, looked up, the tested form may be a part): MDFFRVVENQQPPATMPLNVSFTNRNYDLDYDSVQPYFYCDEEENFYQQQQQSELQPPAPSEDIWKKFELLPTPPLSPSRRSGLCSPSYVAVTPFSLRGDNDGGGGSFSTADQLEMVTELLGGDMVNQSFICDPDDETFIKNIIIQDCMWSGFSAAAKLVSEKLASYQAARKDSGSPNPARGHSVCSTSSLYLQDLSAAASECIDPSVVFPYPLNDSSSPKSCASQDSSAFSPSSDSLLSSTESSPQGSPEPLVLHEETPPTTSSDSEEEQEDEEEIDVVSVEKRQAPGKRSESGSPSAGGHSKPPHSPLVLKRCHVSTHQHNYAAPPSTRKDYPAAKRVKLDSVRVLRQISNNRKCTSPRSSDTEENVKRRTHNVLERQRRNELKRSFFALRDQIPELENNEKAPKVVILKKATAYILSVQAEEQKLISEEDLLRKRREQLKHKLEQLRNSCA

Experiment [7] in a line: ATG_NF_kB_CIS: Attagene CIS-FACTORIAL HepG2 Assay for human Nuclear Factor Kappa B (NF-kB) (AID 2282991). Particulars: HepG2 Attagene cis-factorial NF-kB reporter mRNA; actives raise or lower the signal. An outline of the steps: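 DMSO served as negative control and baseline for bidirectional curve fitting. Transiently transfected HepG2 cells were dosed for 24 h, then reporter transcripts were measured by RT-PCR with capillary electrophoresis detection.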

Experiment [8] can be described thus: ATG_NRF2_ARE_CIS: Attagene CIS-FACTORIAL HepG2 Assay for human Nuclear Factor Erythroid 2 Related Factor 2 (NFR2) response to Antioxidant Response Elements (ARE) (AID 2282992).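 On AC50: reporter mRNA level measured by RT-PCR and capillary electrophoresis fluorescence.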 Particulars: HepG2 Attagene ARE/NRF2 reporter, transcription factor activity; actives raise or lower the signal. An outline of the steps:
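Fluorescence intensity of reporter-specific cDNA fragments, separated by capillary electrophoresis, reflects mRNA induction in transfected HepG2 cells at 24 h. Activity is fitted bidirectionally, DMSO serving as baseline.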

Experiment [9] in a line: ATG_Oct_MLP_CIS: Attagene CIS-FACTORIAL HepG2 Assay for human Octamer-Binding Transcription Factor (Oct) (AID 2282993). Particulars: HepG2 Attagene cis-factorial Oct reporter, mRNA; actives raise or lower the signal. An outline of the steps: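 HepG2, transient MRTU transfection, cis promoter elements; 24 h dosing; RT-PCR/CE fluorescence read-out of reporter mRNA; fit both directions vs DMSO.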

The target in experiment [10] is Cellular tumor antigen p53 (Homo sapiens) (UniProt P04637). Put plainly: ATG_p53_CIS: Attagene CIS-FACTORIAL HepG2 Assay for human p53 Transcription Factor (AID 2282994). Particulars: HepG2 p53 cis-element reporter, Attagene mRNA; actives raise or lower the signal. An outline of the steps: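 Transiently transfected HepG2 (multiple cis reporter transcription units); exposure 24 h; reporter RNA via RT-PCR, 6-FAM extension, 2 h HpaI digest at 37 C, CE detection; DMSO baseline.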
Cellular tumor antigen p53 (Homo sapiens), sequence (P04637 whole entry, looked up): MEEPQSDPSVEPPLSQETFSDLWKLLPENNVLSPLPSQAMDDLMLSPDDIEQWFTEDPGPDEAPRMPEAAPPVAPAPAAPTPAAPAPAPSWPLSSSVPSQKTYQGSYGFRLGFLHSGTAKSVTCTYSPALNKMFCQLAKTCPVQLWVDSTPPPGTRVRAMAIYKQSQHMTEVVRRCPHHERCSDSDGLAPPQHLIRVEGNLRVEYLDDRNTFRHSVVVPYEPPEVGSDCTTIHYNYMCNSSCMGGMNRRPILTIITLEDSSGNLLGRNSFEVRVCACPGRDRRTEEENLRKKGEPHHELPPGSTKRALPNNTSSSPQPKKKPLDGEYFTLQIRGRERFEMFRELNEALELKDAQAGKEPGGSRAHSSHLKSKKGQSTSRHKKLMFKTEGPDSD

Experiment [11] in a line: BSK_3C_TissueFactor: BioMAP Diversity Plus: 3C Assay for Tissue Factor Biomarker Activity (AID 2282997). The settings on record: BioMAP 3C HUVEC, tissue factor biomarker readout; actives raise or lower the signal. An outline of the steps: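 After a 24 h chemical exposure of primary human umbilical vein endothelial cells, Tissue Factor levels were quantified by ELISA.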

A short description of experiment [12]: BSK_3C_uPAR: BioMAP Diversity Plus: 3C Assay for Urokinase-type plasminogen activator receptor (uPAR) Biomarker Activity (AID 2282998). Particulars: BioMAP 3C HUVEC, uPAR biomarker ELISA; actives raise or lower the signal. An outline of the steps:
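A multiplexed primary-cell system built on human umbilical vein endothelium was used, with chemical present for 24 h before reading. Cell-surface uPAR was detected by ELISA; signal change in either direction counted against DMSO.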
A general note: ELISA stands for enzyme-linked immunosorbent assay.

In experiment [13] the target is Oxysterols receptor LXR-alpha (Homo sapiens) (UniProt Q13133). Put plainly: ATG_LXRa_TRANS: Attagene TRANS-FACTORIAL HepG2 Assay for human Liver X Receptor alpha (LXRa) (AID 2282980; active means hit-call score of the fitted dose curve at least 0.9, where 1 is the maximum). Particulars: HepG2 Attagene TRANS reporter, LXRa transactivation. An outline of the steps: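 Transfect HepG2 with GAL4-UAS multiplex reporter constructs (TRANS format, chimeric receptor-GAL4); treat 24 h; extract RNA, reverse-transcribe, PCR-amplify, FAM-label, HpaI-digest; resolve fragments by capillary electrophoresis. Upward response vs DMSO.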
Oxysterols receptor LXR-alpha (Homo sapiens), sequence (Q13133 whole entry, looked up, the tested form may be a part): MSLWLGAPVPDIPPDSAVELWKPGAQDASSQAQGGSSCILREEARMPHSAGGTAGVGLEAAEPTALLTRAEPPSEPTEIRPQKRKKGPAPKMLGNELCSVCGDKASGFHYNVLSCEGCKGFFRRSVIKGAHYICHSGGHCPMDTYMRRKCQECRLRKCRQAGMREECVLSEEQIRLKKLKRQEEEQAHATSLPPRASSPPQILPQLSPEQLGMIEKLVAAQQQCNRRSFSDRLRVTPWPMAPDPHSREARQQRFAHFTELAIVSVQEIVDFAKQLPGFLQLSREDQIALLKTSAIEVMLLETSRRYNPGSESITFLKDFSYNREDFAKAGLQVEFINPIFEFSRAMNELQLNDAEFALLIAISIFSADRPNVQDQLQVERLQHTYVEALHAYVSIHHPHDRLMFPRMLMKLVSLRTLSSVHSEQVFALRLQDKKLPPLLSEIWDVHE

For experiment [14], the target named is Oxysterols receptor LXR-beta (Homo sapiens) (UniProt P55055). Put plainly: ATG_LXRb_TRANS: Attagene TRANS-FACTORIAL HepG2 Assay for human Liver X Receptor beta (LXRb) (AID 2282981; active means hit-call score of the fitted dose curve at least 0.9, where 1 is the maximum). The settings on record: HepG2 Attagene TRANS GAL4-LXRb reporter, mRNA. An outline of the steps: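 Readout: fluorescent reporter mRNA fragments resolved by capillary electrophoresis after RT-PCR. System: transiently transfected human HepG2, exogenous LXRb-Gal4 chimera driving GAL4-UAS reporter, 24 h dosing. Activity fitted upward against DMSO baseline.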
Oxysterols receptor LXR-beta (Homo sapiens), sequence (P55055 whole entry, looked up, the tested form may be a part): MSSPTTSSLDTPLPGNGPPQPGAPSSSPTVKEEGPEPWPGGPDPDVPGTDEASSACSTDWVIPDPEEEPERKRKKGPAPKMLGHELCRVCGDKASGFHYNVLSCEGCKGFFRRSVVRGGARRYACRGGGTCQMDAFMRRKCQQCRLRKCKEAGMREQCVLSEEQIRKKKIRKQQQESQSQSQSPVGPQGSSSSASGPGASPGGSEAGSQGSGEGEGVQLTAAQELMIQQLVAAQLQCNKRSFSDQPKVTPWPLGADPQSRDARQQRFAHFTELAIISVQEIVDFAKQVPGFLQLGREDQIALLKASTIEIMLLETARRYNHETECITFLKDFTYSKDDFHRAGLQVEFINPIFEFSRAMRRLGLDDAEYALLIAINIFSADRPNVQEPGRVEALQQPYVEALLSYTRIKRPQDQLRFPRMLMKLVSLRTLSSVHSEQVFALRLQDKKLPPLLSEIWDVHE

Experiment [15] in a line: ATG_M_06_TRANS: Attagene TRANS-FACTORIAL HepG2 Assay for M06 Transcription Factor (Internal Marker) (AID 2282983; active means hit-call score of the fitted dose curve at least 0.9, where 1 is the maximum;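 further: reporter transcript level by RT-PCR then capillary electrophoresis fluorescence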). Particulars: HepG2 Attagene TRANS M06 internal marker reporter. An outline of the steps: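 Background control endpoint: reporter mRNA from transiently transfected HepG2 after 24 h dosing, detected by RT-PCR with capillary electrophoresis fluorescence. Analysed for gain versus DMSO.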

The nature of experiment [16]: BSK_3C_VCAM1: BioMAP Diversity Plus: 3C Assay for Vascular cell adhesion molecule 1 (VCAM1) Biomarker Activity (AID 2282999). The settings on record: BioMAP 3C HUVEC, VCAM1 ELISA, cytokine-stimulated; actives raise or lower the signal. An outline of the steps: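 HUVEC primary cells, 24 h compound exposure; VCAM-1 by ELISA; gain/loss of signal fitted bidirectionally vs DMSO baseline.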

Experiment [17] in a line: BSK_4H_Eotaxin3: BioMAP Diversity Plus: 4H Assay for Eotaxin 3 Biomarker Activity (AID 2283000). Particulars: primary human endothelial cells (HUVEC); actives raise or lower the signal. An outline of the steps:
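Chemicals were added to human umbilical vein endothelium cultures, and Eotaxin-3 was quantified by ELISA at 24 h. Values were derived by bidirectional fitting with DMSO serving as negative control and activity baseline.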

Experiment [18] concerns the target Hepatocyte nuclear factor 4-alpha (Homo sapiens) (UniProt P41235). Put plainly: ATG_HNF4a_TRANS: Attagene TRANS-FACTORIAL HepG2 Assay for human Hepatocyte Nuclear Factor 4 alpha (HNF4a) (AID 2282982; active means hit-call score of the fitted dose curve at least 0.9, where 1 is the maximum). The settings on record: HepG2 HNF4a transactivation reporter, mRNA readout. An outline of the steps: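 Transient MRTU transfection of HepG2, 24 h dosing. Readout: reporter mRNA via RT-PCR + capillary electrophoresis, fluorescence; activity fit upward relative to DMSO control.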

Experiment [19] has as its target Transcriptional activator Myb (Homo sapiens) (UniProt P10242). The experiment can be described thus: ATG_Myb_CIS: Attagene CIS-FACTORIAL HepG2 Assay for human Myeloblastosis (Myb) Proto-Oncogene Transcription Factor (AID 2282986). Particulars: HepG2 Attagene CIS-FACTORIAL Myb reporter transcription; actives raise or lower the signal. An outline of the steps: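 Using HepG2 liver cells bearing transiently transfected cis-promoter reporter constructs, the assay measures induction or loss of reporter mRNA after 24 hours of dosing. Detection used fluorescently labeled RT-PCR products separated by capillary electrophoresis.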

One may read the AC50 as the concentration at which the activity in the assay is half-maximal.

Transcriptional activator Myb (Homo sapiens), sequence (P10242 whole entry, looked up): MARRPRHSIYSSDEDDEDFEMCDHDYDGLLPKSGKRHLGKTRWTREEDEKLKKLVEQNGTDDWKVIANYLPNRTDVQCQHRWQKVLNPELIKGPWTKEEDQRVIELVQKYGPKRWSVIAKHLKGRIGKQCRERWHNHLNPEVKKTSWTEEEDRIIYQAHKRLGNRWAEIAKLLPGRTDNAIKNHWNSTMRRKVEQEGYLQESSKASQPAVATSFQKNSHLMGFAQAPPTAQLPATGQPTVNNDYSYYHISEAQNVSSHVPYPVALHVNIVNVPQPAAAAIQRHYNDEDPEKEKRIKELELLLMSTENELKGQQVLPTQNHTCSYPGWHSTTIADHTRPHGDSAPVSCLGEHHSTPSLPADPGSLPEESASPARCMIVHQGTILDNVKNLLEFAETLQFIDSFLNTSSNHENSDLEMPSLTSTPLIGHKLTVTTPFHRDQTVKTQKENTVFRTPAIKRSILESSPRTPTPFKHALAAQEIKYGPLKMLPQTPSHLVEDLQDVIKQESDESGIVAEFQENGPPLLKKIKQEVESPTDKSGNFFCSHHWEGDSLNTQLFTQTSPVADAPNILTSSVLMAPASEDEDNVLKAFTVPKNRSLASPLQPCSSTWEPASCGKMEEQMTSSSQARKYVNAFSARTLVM
Hepatocyte nuclear factor 4-alpha (Homo sapiens), sequence (P41235 whole entry, looked up): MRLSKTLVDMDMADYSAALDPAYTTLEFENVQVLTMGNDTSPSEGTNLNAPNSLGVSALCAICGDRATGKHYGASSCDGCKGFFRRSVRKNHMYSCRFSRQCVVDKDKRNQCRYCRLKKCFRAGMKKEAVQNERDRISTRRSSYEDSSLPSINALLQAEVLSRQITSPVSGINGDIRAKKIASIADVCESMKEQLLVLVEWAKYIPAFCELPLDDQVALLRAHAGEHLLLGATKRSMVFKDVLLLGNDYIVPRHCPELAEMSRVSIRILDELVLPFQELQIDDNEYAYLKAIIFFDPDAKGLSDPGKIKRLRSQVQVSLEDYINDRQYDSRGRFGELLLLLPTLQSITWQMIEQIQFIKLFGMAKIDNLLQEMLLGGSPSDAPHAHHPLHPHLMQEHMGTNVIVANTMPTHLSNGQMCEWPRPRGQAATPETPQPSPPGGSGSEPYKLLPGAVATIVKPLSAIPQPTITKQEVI

Turning to `c1ccc(-c2ccccc2)cc1`, the result in experiment [1], in experiment [2], in [3], in experiment [4], in experiment [5] and in experiment [6] was inactive. Also, the call in [7], in experiment [8], in experiment [9], in [11] and in experiment [12] was inactive. Moreover, in [10], the AC50 was 197 µM (active).
In the case of `CC(C)(c1ccccc1)c1ccc(O)cc1`, the AC50 in experiment [1] was 48.9 µM (active); in experiment [5], 49.6 µM (active); in experiment [6], 33.4 µM (active); in [7], 53.1 µM (active) and 50.4 µM (active); in experiment [8], 33.4 µM (active) and 45.2 µM (active) and 22.5 µM (active); in experiment [9] it was 54.7 µM (active) and 33.4 µM (active). The AC50 in experiment [10] was 57 µM (active); in experiment [11], 30.5 µM (active); in experiment [12], 31.1 µM (active); in [16] it was 32.9 µM (active); in [17], 35.3 µM (active). Besides, the result in [1], in experiment [13], in experiment [14], in experiment [15], in experiment [2] and in experiment [3] was inactive. Further, the compound was called inactive in [4], in experiment [5], in [6], in [7], in experiment [9] and in experiment [10].
Take `CCOP(=S)(OCC)SCSC(C)(C)C`: the AC50 was 12 µM (active) and 12.9 µM (active) in experiment [13]; 20.2 µM (active) and 27.7 µM (active) in experiment [14]; 67 µM (active) in [8]. Besides, the result in experiment [18], in [15], in experiment [2], in [3], in experiment [19] and in [4] was inactive. The call in experiment [5], in experiment [6], in experiment [8], in experiment [9], in experiment [10] and in experiment [11] was inactive. Also, the outcome in experiment [12] was inactive.
